Only some compounds are listed: those with a hit (about 1.8% of all), similar ones and a draw of the others.
Tb PGK inh: qHTS Assay to Find Inhibitors of Phosphoglycerate Kinase; PGK/GAPDH coupled, Kinase-Glo luminescence, 60 min; Potency, µM (series often up to 57.5 µM), without a hit: at the highest dose activity change, negative = inhibition, usual class: inhibitors; actives 0.043% (n = 380,000); also: % is scaled to controls: 0 for no effect and ±100 for the full control effect; nearly all actives have a fitted effect of over 60% in size
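Recombinant glycosomal PGK reaction used 1,3-bisphosphoglycerate generated in-well by GAPDH (100nM final) in 100mM TEA pH 7.6, 5mM MgCl2, 0.01% Tween-20. After 60 minutes at room temperature, ATP was read by Kinase-Glo Plus luminescence end-point.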
HEK293 tox: qHTS of GLP-1 Receptor Inverse Agonists: Cytotox Screen. HEK293 cAMP-luciferase reporter cells, luminescence, 24 h. Potency, µM (top dose mostly 38.3 µM), for the others: at the top dose activity change, negative = inhibition, actives largely listed as inhibitors. actives 0.13% (n = 410,000);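 also: loss of luciferase light is scored as toxicity; % is scaled to controls: 0 for no effect and ±100 for the full control effect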
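Here, cytotoxicity is scored as loss of luminescence. The MLSMR collection was tested on cells seeded in medium containing 10% Nu serum, with a 24 hr compound exposure preceded by 12 hours of culture.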
Tb PFK inh: qHTS Assay to Find Inhibitors of T. brucei phosphofructokinase. ATP-dependent 6-phosphofructokinase (Trypanosoma brucei brucei), O15648. T. brucei PFK, ADP-Glo luminescence. Potency, µM (doses to about 57.5 µM), for inactives: top-dose activity, negative = inhibition, actives largely listed as inhibitors. actives 0.17% (n = 330,000);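 also: 0% = uninhibited 1x PFK enzyme wells and -100% = no-enzyme wells; nearly all actives have a fitted effect of over 60% in size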
Target sequence (O15648 whole entry, looked up): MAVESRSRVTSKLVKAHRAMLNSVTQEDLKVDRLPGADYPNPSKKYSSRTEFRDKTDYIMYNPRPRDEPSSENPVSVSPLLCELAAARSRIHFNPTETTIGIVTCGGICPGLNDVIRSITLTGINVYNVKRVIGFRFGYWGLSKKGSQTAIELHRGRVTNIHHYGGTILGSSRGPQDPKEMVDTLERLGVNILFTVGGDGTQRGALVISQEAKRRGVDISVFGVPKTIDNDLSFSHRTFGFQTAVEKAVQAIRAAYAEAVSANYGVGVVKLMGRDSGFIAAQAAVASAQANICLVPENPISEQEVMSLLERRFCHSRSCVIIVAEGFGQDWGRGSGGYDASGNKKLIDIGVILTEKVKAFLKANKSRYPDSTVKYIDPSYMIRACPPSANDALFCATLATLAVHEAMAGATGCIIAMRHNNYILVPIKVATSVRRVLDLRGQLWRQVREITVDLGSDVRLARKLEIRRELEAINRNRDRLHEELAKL
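ADP-Glo luminescence quantified ADP after 45 min at room temperature, with 1.25 nM T. brucei PFK, 0.1 mM ATP and 0.5 mM fructose-6-phosphate in pH 8.0 TEA buffer. qHTS titrations up to 57 µM; curves classified by quality.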
GLP-1R agonist: qHTS of GLP-1 Receptor Agonists. HEK293 GLP-1R CRE-luciferase, luminescence, 4-6 h; cells express a hypersensitive GLP-1R form. Potency, µM (series often up to 45.6 µM), inactives show at the highest dose activation, hits mostly activators. actives 0.007% (n = 380,000). AID 624172, 2012; also: % of control where 0% means no effect
GLP1R inv ag: qHTS of GLP-1 Receptor Inverse Agonists (Inhibition Mode); HEK293 GLP-1R CRE-luciferase, luminescence, 24 h; GLP-1R form is constitutively active; actives 1.6% (n = 410,000); AID 624417, 2012; Glucagon-like peptide 1 receptor (Homo sapiens), P43220; Potency, µM (titrated, usually from 38.3 µM), for the others: at the top dose activity change, negative = inhibition, usual class: inhibitors; also: % is scaled to controls: 0 for no effect and ±100 for the full control effect; nearly all actives have a fitted effect of over 55% in size
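Cells are plated, allowed 12 hours at 37 deg C, then treated with compounds for 24 hr before luciferase detection reagent is added and luminescence is read after 12 min at room temperature. The HEK293 line carries constitutively active GLP-1R with a cAMP-responsive reporter.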
Pin1 inh: qHTS Assay to Find Inhibitors of Pin1. actives 0.009% (n = 390,000). Potency, µM (highest dose often 115 µM), for inactives: at the top dose activity, negative = inhibition, usual class: inhibitors. AID 504891, 2011. Pin1 FP peptide displacement, HiFluor488, 10 min; active = well fitted inhibition curve with a large enough effect in the polarisation, with a control signal flat, not every such curve was filed as active; inconclusive = small, poorly fitted or top-dose-only effect, or effect the other way, or a change in a side signal; inactive = no such curve, though single readings can be large or run the other way; the % refers to the polarisation; also: % is scaled to controls: 0 for no effect and ±100 for the full control effect
Target sequence (Q13526 whole entry, looked up): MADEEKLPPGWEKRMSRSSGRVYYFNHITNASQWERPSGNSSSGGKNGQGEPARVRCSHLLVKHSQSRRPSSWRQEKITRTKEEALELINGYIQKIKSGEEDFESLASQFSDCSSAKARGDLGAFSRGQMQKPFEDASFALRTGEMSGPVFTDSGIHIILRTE
* marks the source's active call; other numbers are inactive results; i = inactive; u = inconclusive; x = no result shown. Unless noted, calls follow the shape of the dose curve; as a rule, active = well fitted curve in the direction sought with a large enough effect; inconclusive = small, poorly fitted or top-dose-only effect, or another doubt; inactive = no such curve, though single readings can be large; an effect the other way counts as inactive or inconclusive. Potency is read from the fitted curve at half-maximal effect.

SMILES	Tb PGK inh	HEK293 tox	Tb PFK inh	GLP-1R agonist	GLP1R inv ag	Pin1 inh
Clc1ncc(C#Cc2ccccc2)c2ncncc12	x	x	x	x	x	13%
COc1cc2c(-c3ccc(C)cc3)nc3c(c(C)nn3-c3ccccc3)c2cc1OC	-5%	-6%	x	x	-9%	-2%
Fc1ccc(Nc2nc(SCc3cccc(Cl)c3)nc3ccccc23)cc1	-5%	-14%	x	x	11µM*	0%
CCc1ccccc1NC(=O)Cn1nnc2sc3c(c2c1=O)CCC(C(C)(C)C)C3 (stereo not given)	x	-14%	x	x	11µM*	25%
CCCCCCC[C@@H](C/C=C/CCC(=O)N(C)C/C(=C/Cl)C/C(=C\C(=O)N1C[C@H](O)CC1=O)OC)OC	0%	-19%	5%	4%	11µM*	u
Cc1onc(-c2ccccc2Cl)c1C(=O)Oc1ccc(Br)cc1	-4%	-4%	x	x	-3%	18%
C(=C\c1ccccc1)/CSc1nnc(-c2ccccn2)n1Cc1ccco1	-9%	u	7%	15%	4µM*	7%
CCOC(=O)c1ccc(NC(=O)c2ccc(CN3C(=O)CCn4nc(C)cc43)cc2)cc1	i	6%	x	x	7%	2%
CC(=O)OC1CCC2(C)C(=CCC3C2CCC2(C)C(C(C)=O)CCC32)C1 (stereo not given)	x	x	x	6%	x	x
O=C1C(Cc2ccccc2)NC(=S)N1Cc1ccccc1 (stereo not given)	-7%	4%	6%	3%	u	1%
COc1cccc(NC(=O)Cn2c(=O)n(-c3cccc(OC)c3)c(=O)c3sc4ccccc4c32)c1	-1%	-7%	x	0%	9%	1%
CCCC(c1nnnn1Cc1ccc(OC)cc1)N1CCN(c2ccccc2OC)CC1 (stereo not given)	-4%	0%	23%	16%	10µM*	0%
CC(=O)Nc1ccc(C=NNc2ccc(S(=O)(=O)Nc3ccccc3C(=O)O)cc2[N+](=O)[O-])cc1	-9%	-30%	11%	9%	42%	x
CCc1ccc(NC(=O)CCn2nc(-c3ccccc3OC)c3c(C)cc(C)nc32)cc1	8%	-19%	x	-2%	u	110%
Oc1ccc(Br)cc1/C=N/NC(=S)NCCc1ccccc1	0%	39%	2%	18%	u	2%
Cc1c(C(=O)OC2CCCCC2)[nH]c2c1C(=O)CC(c1ccccc1Cl)C2 (stereo not given)	-4%	-11%	x	x	u	0%
COc1ccc(C2NC(=S)N3C(c4ccc(OC)c(OC)c4)NC(=S)N23)cc1OC (stereo not given)	x	x	x	1%	x	x
CS(=O)(=O)OCCCNCCCOS(C)(=O)=O	x	x	x	-1%	x	x
CC1C=CC(C)C(C(=O)c2ccccc2)C1C(=O)c1ccccc1 (stereo not given)	5%	7%	x	6%	13µM*	x
Cc1cccc(C(=O)NC(=O)Nc2ccc(-n3nc(C(F)(F)F)cc3C(F)(F)F)cc2)c1	3%	-7%	x	x	14%	-8%
CCc1ccc(S(=O)(=O)NCc2ccc3c(c2)CCN3C(=O)c2ccc(C)cc2)cc1	9%	2%	x	x	-11%	32%
C=CCn1c(CCc2cc(C(C)(C)C)c(O)c(C(C)(C)C)c2)n[nH]c1=S	5%	11µM*	10%	7%	u	-2%
O=C(NCC1CCCO1)c1ccc2c(c1)N(Cc1ccc(Cl)cc1)CCS2 (stereo not given)	10%	-17%	x	8%	10µM*	x
COc1ccccc1N1CCN(CCNC(=O)Nc2cccc(C)c2C)CC1	i	-14%	-6%	-8%	3.2µM*	-2%
CCn1c(C(=O)NCc2ccccc2C)cc2oc3ccccc3c21	x	1%	x	x	5µM*	2%
SMILES	Tb PGK inh	HEK293 tox	Tb PFK inh	GLP-1R agonist	GLP1R inv ag	Pin1 inh
CC(C)n1c(Nc2ccccc2)nc2ccccc21	-9%	-9%	-1%	3%	11µM*	-1%
Cc1cccc(C)c1OCC(=O)NCC1(N(C)C)CCCCC1	-4%	1%	x	x	-30%	-11%
CC(C)c1ccc(NC(=O)C(c2ccc3c(c2)OCO3)N2CCCCC2)cc1 (stereo not given)	-5%	-17%	3%	-3%	4µM*	7%
CC(C)c1ccc(NC(=O)NC(C)c2ccc3c(c2)OCO3)cc1 (stereo not given)	-1%	-23%	5%	-5%	u	6%
CCCn1c(=O)c2sccc2n2c(CCCC(=O)Nc3ccccc3OCC)nnc12	-9%	-3%	x	x	2%	-11%
Cc1c(C(=O)Nc2ccc(Br)cc2F)sc2ncnc(N(C)C3CCCCC3)c12	x	17%	x	x	7%	u
Cc1ccc(NC(=O)c2cc(S(=O)(=O)N3CCc4ccccc43)cn2C)c(Cl)c1	3%	24%	x	x	-26%	21%
OC(Cc1ccccc1Br)c1ncc(-c2cccc(C(F)(F)F)c2)[nH]1 (stereo not given)	x	-29%	x	1%	10µM*	x
CCCCCCOC(=O)C[N+](C)(C)CCOC1CC2CCC1(C)C2(C)C (stereo not given)	0%	0%	-14%	4%	0%	7%
C/C(=N\NC(=S)NCc1ccccc1)c1ccc(Br)cc1	5%	u	4%	26%	u	6%
COc1ccccc1N1CCN(C(=O)c2cc(-c3ccc(F)cc3)[nH]c2C)CC1	0%	u	3%	0%	11µM*	-3%
CN(CC(O)COc1ccc2ccccc2c1)C1CCCCC1 (stereo not given)	-5%	-20%	1%	0%	8.9µM*	-2%
O=C(Cc1ccccc1)Nc1cccc(NC(=O)c2cccs2)c1	-6%	15%	-1%	12%	13µM*	1%
Cc1cccc(Oc2nc3ccccn3c(=O)c2/C=C(\C#N)c2nc3ccccc3s2)c1C	8%	-11%	x	x	14%	-22%
CCOC(=O)c1nn(-c2ccc3c(c2)CCN3C(C)=O)cc1O	-7%	-17%	2%	0%	11µM*	-1%
CCCCN(c1ccccc1)S(=O)(=O)c1cccc(C(=O)Nc2c(C)n(C)n(-c3ccccc3)c2=O)c1	-11%	-7%	x	-35%	11µM*	-12%
O=C(NNC(=O)c1cc(-c2ccccc2)nc2ccccc12)Nc1cccc(Cl)c1	6%	2%	1%	-32%	13µM*	1%

Source: PubChem (National Center for Advancing Translational Sciences (NCATS))
